aSyn UTR act – Activators via SNCA 5'UTR binding, MLPCN. alpha-synuclein 5'UTR reporter, activators screen. activity score, % (tested at 7.5 µM), hits read low. 300,000 compounds, 7.1% hits; in the data active means activity score below about -60%
A number is an active result; . = inactive. A selection follows.

SMILES	aSyn UTR act
Cc1nc(NC(=O)c2ccccc2O)sc1C	-128
COC(=O)c1cccc(CSc2nc3ccccc3[nH]2)c1	-72
COc1ccc(Cl)cc1C(=O)Nc1cccnc1Cl	-77.7
Cc1ccccc1N=Nc1ccc(O)c2ncccc12	.
O=C(CN1CCOCC1)Nc1ccc(-c2nc3ccccc3[nH]2)cc1	-111
CC(C)=CC(=O)Nc1ccc(Cl)cc1	-90.0
Cc1cc(C)cc(NS(=O)(=O)c2ccc3c(c2)c(=O)n(C)c(=O)n3C)c1	.
CC(C)(O)C(=O)N=Nc1c(O)[nH]c2ccccc12	-96
O=C1N=C(N2CCCCC2)S/C1=C\c1cn[nH]c1-c1ccccc1	-78
Cc1cccc(NC(=O)c2cccc(OC(=S)N3CCOCC3)c2)c1C	-65.5
COc1cccc(NC(=O)Nc2cc(C)ccc2F)c1	-73
CC(=O)Nc1ccc(OCc2nnc(-c3ccc(Cl)cc3)o2)cc1	-95.6
O=C(Nc1ccc(Br)cn1)c1ccc(Cl)s1	-167
CC(=O)N(Cc1ccc(F)cc1)C1=C(NCc2ccccc2)C(=O)c2ccccc2C1=O	.
Cc1ccc(CNC(=O)Cc2cccs2)cc1	-70
Cn1c(=NC(=O)COc2ccccc2)sc2cccc(F)c21	-150
Cc1ccc(N2C(=O)Nc3cc(Cl)c(Cl)cc3N2O)cc1Cl	-99
Cc1ccc(Sc2c(CO)c(-c3ccccc3)nn2C)cc1	-86
Nc1c(C(=O)Nc2ccc(S(=O)(=O)N3CCCC3)cc2)sc2nc3ccc(OC(F)(F)F)cc3cc12	.
CSC(C(=O)c1cc2ccccc2o1)c1ccccc1 (stereo not drawn)	-88
O=C1C(Cl)=C(Nc2ccccc2O)C(=O)N1CCc1ccccc1	-87
O=C(Nc1ccc2c(c1)OCO2)Nc1ccccc1F	-136
Cc1ccc2nc(-c3ccsc3)c(NC3CCCC3)n2c1	-64.5
Cc1ccc(/C=N/Nc2nncc(-c3ccccc3)n2)o1	-99.1
COc1ccc(NC(=O)c2ccc3c(c2)OCO3)cc1Cl	-145
SMILES	aSyn UTR act
Cc1ccc(NC(=S)/C(=C(\[O-])c2ccc(C)c([N+](=O)[O-])c2)[n+]2ccccc2)cc1C	-158
CC(C)C(=O)NC(c1ccc(Cl)cc1Cl)c1ccc2cccnc2c1O (stereo not drawn)	.
Nc1cc(Cl)nc(N/N=C/c2ccccc2[N+](=O)[O-])n1	-188
O=C(Nc1ccc2c(c1)OCCO2)c1cccs1	-76
CCC(=O)N1CCN(c2ccc(NC(=O)c3ccc([N+](=O)[O-])o3)cc2Cl)CC1	.
Cc1cc(NC(=O)CCC2CCCC2)no1	-65
Clc1ccccc1/C=C/c1ccnc2ccccc12	-109
N#Cc1cc2c(nc1SCC(N)=O)CCCCC2	-77
O=C(Nc1cccnc1)c1ccc(Oc2ccccc2)cc1	-69.6
Cc1nn(-c2ccc(Cl)cc2)c(=O)c2ccccc12	-85
C/C(N)=C(/C#N)C(=O)CSc1nn(-c2ccc(Cl)cc2)c(=S)s1	-73.8
O=C(O)c1cnn(-c2nc(-c3ccc(Cl)cc3)cs2)c1C(F)(F)F	-92.0
c1ccc2c(c1)Cc1cc(CN3CCOCC3)ccc1-2	-112.8
COc1ccc(C(=O)Cn2cnc3ccccc3c2=O)cc1	-146.2
Cc1ccc(NC(=O)c2cccc(S(C)(=O)=O)c2)cc1	-83
COc1ccc(-c2nsc3c(N4CCCC4)ncnc23)cc1	.
Cc1cc2oc(=O)c(CC(=O)NCCCN(C)C)c(C)c2c2occ(C(C)(C)C)c12	.
O=C(NCCC1=CCCCC1)c1cnc2n(c1=O)CCS2	-108
N#CC1CC(c2ccccc2)Nc2cc(Cl)ccc2N1 (stereo not drawn)	-331
O=[N+]([O-])c1ccc(Cl)cc1Sc1nc2ccccc2o1	.
Clc1ccc(Cn2ccc(C3CC3)n2)cc1	-95
Cc1ccc(C(=O)Nc2ccc3c(c2)ncn3C)cc1	-115
CSC1=NC2(CCCCC2)CC12C=CC(=O)C=C2	-63
CC(=O)Nc1cc(C)nn1-c1nc2ccccc2s1	-177.6
CN1CCN(C2Cc3ccc(F)cc3Sc3cc(F)c(Cl)cc32)CC1 (stereo not drawn)	.
SMILES	aSyn UTR act
Cc1cc(C)nc(/N=C(\N)Nc2ccc3c(c2)OCCO3)n1	-126
CCCN1CCC(=NNc2ccc(S(=O)(=O)N3CCOCC3)cc2[N+](=O)[O-])CC1	.
Cc1ccc(NC(=S)N/N=C/c2ccc([N+](=O)[O-])s2)cc1	-74
N#Cc1c(N)nc(N)nc1Nc1ccc(Br)cc1	-64
N#Cc1c(N2CCOCC2)nsc1-c1ccc(C(F)(F)F)cc1	-134
CCCCn1nnc(NC(=S)NC(=O)c2cccs2)n1	-114
CCc1cc(C(=O)Nc2ccc(OC)nc2)sc1C	-95
CCC(=O)Nc1cccc(NC(=S)NC(=O)c2cccs2)c1	-161
O=C(/C=C\Nc1ccc(Br)cc1)c1cccnc1	-68.9
CN(C)c1ccc(NC2=C(Cl)C(=O)c3ccccc3C2=O)cc1	-116
CCOC(=O)N1CCN(C(=O)c2cc(COc3ccc(OC)cc3Cl)on2)CC1	-62
C/C(=N\NC(=O)c1ccccc1)c1ccccc1Br	-101.7
COCCn1c(C)cc(C(=O)COC(=O)c2cc3c(s2)CCC3)c1C	-78
Cc1ccc(NC(=S)NC2CCCC2)cc1C	-128
O=C(Nc1ccc(F)c(Cl)c1)c1ccc2c(c1)OCO2	-211
O=C(NCCc1ccc(Cl)cc1)c1ccc2c(c1)OCO2	-121
Cc1nc2c3cnn(-c4ccc(C)c(C)c4)c3ncn2n1	-191
CC(/C=N/Nc1nc(C)cc(C)n1)=C\c1ccc(C(C)C)cc1	-153
Cc1nc(NC(=O)CN2CCOCC2)sc1-c1ccccc1	-74
Cc1ccc(NC(=O)c2cnn(-c3ccccc3)c2C)c(C)c1	-212
O=[N+]([O-])c1ccccc1/C=N/N1CCN(c2ccccn2)CC1	-79
O=C(Nc1ccc(Cl)cc1Cl)c1cc2ccccc2o1	-110.2
COc1ccc(/C=C/C(=O)CCC(=O)O)cc1	-78
C=CCn1c(SCC(=O)Nc2ccc(-c3nc4ccc(C)cc4s3)cc2)nnc1-c1ccncc1	-99
CCC(NC(=O)Nc1nnc(C(F)(F)F)s1)(C(F)(F)F)C(F)(F)F	.
SMILES	aSyn UTR act
N#Cc1c(N2CCCC2)nc(N)c2c(N)nc(N3CCCC3)cc12	-173
CC(=O)c1ccc(NC(=O)CSc2nc(N)c3cc4c(nc3n2)CCCC4)cc1	-79
CCC1CSC(Nc2ccc(C(=O)/C=C/c3ccc(Oc4ccccc4)cc3)cc2)=N1 (stereo not drawn)	-88
CN(C)c1ccc(NC(=O)c2ccc(N3CCOCC3)nc2)cc1	-62
COc1ccc(/C=C/C(=O)NC(=S)N2CCN(c3ccccc3OC)CC2)cc1	-160
CCO[C@@H]1OC(C(=O)Nc2ccccc2)=C[C@H](c2coc3ccccc3c2=O)[C@H]1CCCO	.
CCCc1c(C)c2ccc(OCC(C)=O)cc2oc1=O	-143
CNC(=S)N/N=C/c1ccc(C(C)C)cc1	-161
C/C(=N\NC(=O)c1ccccc1)c1ccc2c(c1)OCO2	-117.6
O=[N+]([O-])c1ccccc1S(=O)(=O)Oc1ccccc1/C=N/n1cnnc1	-79.4
CCOC(=O)C(CC)/C(C)=N\NC(=O)c1ccccc1O (stereo not drawn)	.
COc1ccc(-c2cc(C(F)F)n3ncc(C(=O)N4CCc5ccccc54)c3n2)cc1	.
COc1ccc(/C(C)=N/N2C(=O)c3ccccc3NC2c2ccc(O)c(OC)c2)cc1 (stereo not drawn)	-66
O=C(/C=C/c1cc2ccccc2o1)c1ccccc1O	-161
COc1ccccc1OCc1ccc(C(=O)Nc2ccccc2F)cc1	-75
